# Measurements published in ChEMBL document CHEMBL3433997, “St. Jude Leishmania screening dataset” (2016).
# Key:
# Assay type in all cases: functional
# [1] = target: Solute carrier family 2, facilitated glucose transporter member 1 (Homo sapiens) (UniProt P11166); assay: ST_JUDE_LEISH: Cytotoxicity at 2uM final concentration against transgenic Leishmania Mexicana promastigotes LmGLUT1 that are glucose transport deficient and complemented with the human glucose transporter GLUT1. Activity is measured by DNA content using SYBR green in vitro
# [2] = target: Hexose transporter 1 (Plasmodium falciparum) (UniProt O97467); assay: ST_JUDE_LEISH: Cytotoxicity at 2uM final concentration against transgenic Leishmania Mexicana promastigotes LmPfHT that are glucose transport deficient and complemented with the Plasmodium falciparum hexose transporter. Activity is measured by DNA content using SYBR green in vitro
# [3] = target: Glucose transporter (Leishmania mexicana) (UniProt O61059); assay: ST_JUDE_LEISH: Cytotoxicity at 2uM final concentration against transgenic Leishmania Mexicana promastigotes LmGT2 that are glucose transport deficient and complemented with the L. Mexicana glucose transporter 2. Activity is measured by DNA content using SYBR green in vitro
# Solute carrier family 2, facilitated glucose transporter member 1 (Homo sapiens), sequence (P11166 whole entry): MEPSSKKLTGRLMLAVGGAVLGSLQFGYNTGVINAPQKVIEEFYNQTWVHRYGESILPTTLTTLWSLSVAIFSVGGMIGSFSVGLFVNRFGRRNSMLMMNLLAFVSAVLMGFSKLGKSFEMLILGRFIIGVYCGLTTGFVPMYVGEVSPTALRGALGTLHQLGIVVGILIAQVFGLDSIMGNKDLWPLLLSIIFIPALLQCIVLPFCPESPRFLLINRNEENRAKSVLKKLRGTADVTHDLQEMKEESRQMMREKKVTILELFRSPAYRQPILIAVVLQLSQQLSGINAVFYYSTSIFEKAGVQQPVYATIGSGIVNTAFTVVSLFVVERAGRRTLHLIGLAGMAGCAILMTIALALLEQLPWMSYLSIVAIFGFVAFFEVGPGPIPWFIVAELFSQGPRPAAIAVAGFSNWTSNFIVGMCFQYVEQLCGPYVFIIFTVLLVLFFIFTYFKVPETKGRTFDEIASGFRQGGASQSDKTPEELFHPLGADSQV
Compound,inhibition [1] [%],inhibition [2] [%],inhibition [3] [%]
O=[N+]([O-])c1cccc(/C=N/Nc2ccnc3ccc(C(F)(F)F)cc23)c1,4.51,2.45,0.3
COc1ccccc1N1CCN(c2cccc3c2nc(-c2cncc(C#N)c2)n3CCNCc2ccccc2)CC1,9.96,7.58,6.47
Oc1ccc(CCNc2nc(NCc3ccccc3-c3ccc(F)cc3)nc(N3CCNCC3)n2)cc1,-6.17,3.48,6.39
O=C(NCCN1Cc2ccccc2C1=O)c1ccc(Oc2ccc(C(=O)NCCN3Cc4ccccc4C3=O)cc2)cc1,-0.35,0.02,-0.4
COc1cc(Br)c(NC(=O)Nc2ccc(C(F)(F)F)c(O[C@@H]3CCN(C)C3)c2)cc1OC,2.53,2.26,1.55
CCN(CC)CCCC(C)Nc1c(-c2ccc(Br)cc2)cnc2ccccc12 (stereo unspecified),57.5,14.4,3.73
COc1ccc(NC(=O)[C@H](Cc2ccccc2)Nc2cc(C)nc(NCCc3ccccc3OC)n2)cc1,-0.03,-1.38,-0.97
CCC(C)NS(=O)(=O)c1ccc2nc(Nc3ccc(C)c(Cl)c3)n(C3CCCCC3)c2c1 (stereo unspecified),5.56,5.72,4.46
Cc1c(F)cc(C(=O)NC2CC2)cc1-c1ccc2c(cnn2S(=O)(=O)c2ccc(C#N)cc2)c1,-0.7,1.11,0.73
Cc1nc2ccc3nc(NC(=O)c4ccno4)sc3c2s1,1.74,1.13,-1.31
CC1CCN(Cc2ccc(NC(=O)c3cc4ccc5cccnc5c4[nH]3)cc2)CC1,7.7,7.81,7.77
CCNc1cc(C)nc(Nc2ccc(F)cc2)n1,22.3,11.9,8.37
FC(F)(F)COc1ccc2ccccc2c1CNCCCCCCNCc1c(OCC(F)(F)F)ccc2ccccc12,1.61,0.57,-1.38
Cn1ncc2c3c(CCN4CCC(NCc5cc6c(cn5)OCCO6)CC4)c(Cl)cnc3ccc21,1.09,1.93,-0.85
O=C(Nc1cccc(F)c1)NC1CCN(c2ccnc3cc(Cl)ccc23)CC1,2.51,1.28,1.75
COc1ccc(NC(=O)N2CCc3ccc(OCCN(C(C)C)C(C)C)cc32)cc1C(F)(F)F,7.93,7.33,5.73
CCOC(=O)c1nc(-c2cccnc2)[nH]c1NC(=S)NCc1ccccc1,1.58,0.92,3.75
O=C(NCC1CCN(Cc2ccc3c(c2)OCCO3)C1)c1cc(-c2cccc(C(F)(F)F)c2)cs1 (stereo unspecified),-2.67,-0.91,2.27
CCNCc1ccc(-c2cc3ncnc(Nc4ccc(OCc5cccc(F)c5)c(Cl)c4)c3s2)[nH]1,-0.88,-3.14,3.41
COCCNCc1cccc(-c2ccc3c(Nc4cc(O)c(Cl)cc4F)ccnc3c2)c1,2.97,3.2,2.93
COc1cc(Nc2nc(N)n(C(=O)c3ccc4c(c3)OCO4)n2)cc(OC)c1OC,15.3,9.11,0.33
O=C(CNc1ccncc1)c1c[nH]c2ccccc12,0.52,2.3,0.74
CN1CCC(C(=O)Nc2ccc(-c3ccc(-c4nc5ccccc5[nH]4)s3)cc2)CC1,0.79,-2.31,0.49
N#Cc1cccc(NC(=O)Nc2ccc(CC(=O)N3CCc4cc(Cl)c(N5CCN(C/C=C/c6ccccc6)CC5)cc43)cc2)c1,2.33,4.39,2.7

Compound,inhibition [1] [%],inhibition [2] [%],inhibition [3] [%]
CN(C)c1nc(NCc2ccccc2)nc(N/N=C/c2cc([N+](=O)[O-])ccc2O)n1,-1.92,-1.79,-1.5
Clc1ccc(-c2nc(-c3ccncc3)c[nH]2)cc1Cl,0.68,0.78,-0.87
NCCNc1ccc([N+](=O)[O-])cc1C(=O)Nc1cccc(C(F)(F)F)c1,3.02,3.19,3.98
Cc1ccc2[nH]c(-c3ccccc3)cc(=NN=Cc3cccnc3)c2c1,1.16,0.03,-2.99
CN=C(NC)c1cccc(NC(=O)C=Cc2ccc(C=CC(=O)Nc3cccc(C(=NC)NC)c3)cc2)c1,0.52,2.48,-0.11
COc1cc(NC(=O)c2sc(-c3ccc(Cl)cc3)cc2NC(=O)CN2CCCC2)ccc1OCCN1CCCC1,5.97,9.91,4.39
Cc1cccc2nc(-c3ccc(-c4cccc(NC(=O)c5cccc(C(N)=O)c5)c4)cc3)[nH]c12,3.55,3.07,2.8
COc1ccc(N2CCN(CCCCNC(=O)c3ccc(NC(=O)c4cc(C(F)(F)F)cc(C(F)(F)F)c4)cc3)CC2)cc1OC,1.59,2.48,2.71
Cc1cc(=NN=Cc2ccccn2)c2cc(F)ccc2[nH]1,4.3,5.11,0.4
O=C(N[C@@H](Cc1ccccc1)C(=O)NCCN1CCCC1)c1ccc(O)c(-c2ccc(Cl)c(Cl)c2)c1,7.15,3.32,6.16
O=C([C@H]1CCCCN1c1ccc([N+](=O)[O-])c2ccccc12)N1CCN(c2ncccn2)CC1,2.02,3.05,2.64
CC(=O)Nc1cccc(C(=O)Nc2cccc(-c3cccc(-c4nc5cc(F)ccc5[nH]4)c3)c2)c1,3.73,3.51,7.22
O=C(/C=C/c1ccc(Cl)c(Cl)c1)N1CCC(CCN2CCC(c3c[nH]c4cc5c(cc34)OCO5)CC2)CC1,0.05,0.01,-0.27
CCCC1N=C(N)N=C(N)N1c1cccc(C(F)(F)F)c1 (stereo unspecified),0.83,0.06,0.06
Cc1ccccc1C1CCN(C2CCC(NC(=O)/C=C/c3c[nH]c4ccccc34)CC2)CC1 (stereo unspecified),2.31,0.84,-0.41
CC(=O)Nc1ccc(C(=O)Nc2cccc(-c3cccc(-c4nc5cc(C(F)(F)F)ccc5[nH]4)c3)c2)cn1,-0.64,-2.32,-1.64
COc1c(Br)cc(Br)cc1C(C)=O,3.62,3.58,-0.79
COc1ccc2nc3cc(Cl)ccc3c(NCCCCN3CCNCC3)c2c1,6.28,6.49,3.51
c1ccc2c(c1)ncc1c3ccccc3[nH]c21,7.76,7.76,4.67
COc1ccc(CNCc2ccsc2)cc1-c1ccc(S(=O)(=O)NCCN2CCCC2)s1,8.12,8.67,5.77
Cc1cccc2nc(-c3ccc(-c4ccc(CN5CCC(N)C5)cc4)s3)[nH]c12 (stereo unspecified),-3.3,0.94,-2.11
NC(=O)c1sc(-n2cnc3ccc(OCC4CCNCC4)cc32)cc1OCc1ccccc1C(F)(F)F,0.4,-0.16,0.31
C=C[C@H]1CN(CCCCCCC)CC[C@H]1CCNc1ccnc2ccc(OC)cc12,-2.18,3.68,-1.48
OC(COCc1ccc(-c2ccccc2)cc1)CN1CCCCC1 (stereo unspecified),2.72,1.99,3.58

Compound,inhibition [1] [%],inhibition [2] [%],inhibition [3] [%]
CN(C(=O)c1ccccc1)C1c2cc(C#N)ccc2OC(C)(C)C1O (stereo unspecified),0.42,0.76,0.38
CCCn1c(Sc2ccc(C#N)c([N+](=O)[O-])c2)nnc1-c1ccc(OC)cc1,1.76,0.24,-0.23
COc1cc2nc(SCCCC#N)n(C3CCCCCC3)c(=N)c2cc1OC,7.27,5.84,2.84
COc1ccc(Cl)cc1NC(=O)CN(C)C(=O)c1cnn(-c2ccccc2)n1,1.85,-0.34,3.11
COc1ccccc1CNC(=O)CCn1c(=O)[nH]c2ccsc2c1=O,2.58,3.17,1.36
CS(=O)(=O)c1ccc(CNCc2cccc(-c3ccc(-c4nc5cc(C(F)(F)F)ccc5[nH]4)cc3)c2)cc1,5.51,5.08,3.3
CN1CCCC(CN2CCN(Cc3ccc(-c4ccc(-c5nc6cc(F)ccc6[nH]5)s4)cc3)CC2)C1 (stereo unspecified),5.94,5.97,4.47
Cc1noc(C)c1-c1ccc2c(Nc3ccc(C#N)cc3)c(C(N)=O)cnc2c1,4.95,4.62,5
O=C(C1CC1c1ccccc1)N(Cc1ccc(-c2ccc(CNCCc3ccccc3)cc2)cc1)C1CCNCC1 (stereo unspecified),10.3,8.35,9.97
Cc1[nH]c2ccc(-c3ccc(N(C)C)cc3)cc2c(=O)c1Cl,2.49,3.7,2.73
NC(=O)c1ccc(C(=O)Nc2cccc(-c3ccc(-c4nc5cc(C(F)(F)F)ccc5[nH]4)cc3)c2)cc1,-2.41,-0.2,-2.73
CS(=O)(=O)Nc1cccc(-c2cnc3[nH]cc(-c4cccc(CN)c4)c3c2)c1,4.77,3.29,3.74
Cc1cccc2nc(-c3ccc(-c4cccc(C(=O)NCCN5CCCC5)c4)s3)[nH]c12,10.1,10.7,9.13
COc1ccc(C2c3ccccc3-c3nc(N)nc(N)c3C2C)cc1 (stereo unspecified),3.13,3.19,0.31
O=C1SC(=Cc2ccc(O)c(O)c2)C(=O)N1c1ccccc1,2.29,2.56,0.86
CCOC(=O)c1cn(CC)c2cc(F)c(OC3CC4CCC3(C)C4(C)C)cc2c1=O (stereo unspecified),-1.86,-1.79,-3.18
O=C(Nc1ccc(-c2nc3ccccc3[nH]2)cc1)C1CCN(Cc2ccc(F)cc2)CC1,41.4,44.9,30.5
Nc1ccc(-c2ccc(NC(=O)Nc3ccccc3)cc2)cn1,2.95,2.5,3.08
CN(C)CCOc1ccc(-c2cc(-c3ccncc3)c(-c3ccc(Cl)c(O)c3)o2)cc1,1.31,1.64,0.33
COc1ccc(OCCCN2CCCCC2)cc1S(=O)(=O)c1ccc(OCc2ccc(C(F)(F)F)cc2)cc1,2.4,0.01,2.1
C=Cc1cc(NC(=O)N2CCc3cc(OC)c(C(F)(F)F)cc32)cc(-c2cccnc2)c1,4.52,-1.84,-1.09
Nc1nc(N)c2c(CCc3ccc4ccccc4c3)cccc2n1,3.27,1.63,-1.66
Oc1ccc(Nc2nc(N3CCCC3)c3ccccc3n2)cc1,2.69,1.64,-0.61
O=C(/C=C/c1ccc(Cl)c(Cl)c1)NCCCCCCN1CCN(C(=O)Nc2ccc(Cl)c(C(F)(F)F)c2)CC1,4.18,4.06,-1.95
